Laboratory results as given in PubChem BioAssay (NCATS).
Records with an inconclusive call do not appear. Active and inactive are the calls of the source. Calls follow the shape of the dose curve; as a rule, active = well fitted curve in the direction sought with a large enough effect; inconclusive = small, poorly fitted or top-dose-only effect, or another doubt; inactive = no such curve, though single readings can be large; an effect the other way counts as inactive or inconclusive.

Columns and labels:
[1] = tested on: Zika virus NS2B-NS3 protease (linked construct); experiment: Primary screen NINDS Rhodamine qHTS for Zika virus inhibitors (AID 1347160); also: nearly all actives have a fitted effect of over 55% in size
How it was run: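 Each compound, titrated, sat 15 min with 25 nM linked protease before 1.5 microM Rhodamine110 substrate went in. Fluorescence gain over the next 15 min, in pH 8.0 Tris with Tween 20, gave Hill-fitted curves.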

[2] = molecular target: Calcium and integrin-binding protein 1 (Homo sapiens) (UniProt Q99828); experiment: Primary qHTS for Identification of Calcium Integrin Binding Protein 1 (CIB1) Competitor (AID 1508620);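 also: GST tagged CIB1 binding a fluorescein labelled alphaIIb integrin peptide tracer; top concentration of the series differs between compounds; % is scaled to controls: 0 for no effect and ±100 for the full control effect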
How it was run: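 Fluorescence polarization competition: CIB1-GST (1 uM final) preincubated with compound 15 min at room temperature, then FITC-labeled alphaIIb peptide (100 nM final) added for another 15 min. Polarization read at Ex 480/Em 540.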

[3] = molecular target: Glutathione peroxidase 1 (Homo sapiens) (UniProt P07203); experiment: Primary qHTS Assay for Inhibitors of Recombinant Selenoprotein Glutathione Peroxidase 1 (GPX1) (AID 1845191); also: nearly all actives have a fitted effect of over 65% in size
How it was run: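 GPX1 10 nM, GR 100 nM, GSH 1 mM, NADPH 0.5 mM, CHP 0.5 mM (final). 30-min cpd preincubation, RT. Ex340/Em450 read t=0, t=15 min.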

[4] = molecular target: Phospholipid hydroperoxide glutathione peroxidase GPX4 (Homo sapiens) (UniProt P36969); experiment: Primary qHTS Assay for Inhibitors of Recombinant Selenoprotein Glutathione Peroxidase 4 (GPX4) (AID 1845192); also: nearly all actives have a fitted effect of over 65% in size; also: potency is read from the fitted curve at half-maximal effect
How it was run: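 qHTS, GR-coupled: GPX4 200 nM + cpd 30 min RT → GSH 1 mM, NADPH 0.5 mM, GR 100 nM → CHP 0.5 mM start; fluor 340/450 at t0 and t15 min; no-enzyme wells as control.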

[5] = molecular target: Luciferin 4-monooxygenase (Photinus pyralis) (UniProt P08659); experiment: Primary firefly luciferase (FLuc) qHTS assay for identification of artifact compounds. (AID 1845220); conditions: outcome: dose series up to 54.1 µM unless noted; also: nearly all actives have a fitted effect of over 60% in size
How it was run: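 In this counter-screen for luciferase artifacts, test compounds met substrate (10 uM each luciferin and ATP) before 10 nM enzyme started the reaction. Light output was measured 5 min later.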

[6] = Primary fluorescence-based thiol-reactive (MSTI) qHTS assay for identification of artifact compounds. (AID 1845221);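 also: thiol-reactive compounds lower the probe fluorescence signal; nearly all actives have a fitted effect of over 65% in size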
How it was run: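 One-hour, room-temperature, dark incubation of compound with 4 uM MSTI in PBS (pH 7.4, 2% DMSO) precedes a fluorescence read at 525 nm excitation, 598 nm emission; Hill-equation fitting yields concentration-response values.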

[7] = tested on: Nanoluciferase (engineered Oplophorus gracilirostris luciferase); experiment: Primary Nanoluciferase (NLuc) qHTS assay for identification of artifact compounds. (AID 1845222);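 also: NLuc secreted into diluted conditioned medium of S16 cells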
How it was run: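 Using secreted nanoluciferase in S16 culture medium (0.22 um filtered, 1:55 dilution), compounds were preincubated 15 min at RT. Signal was generated with Nano-Glo reagent (1:100) over 5 min.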

[8] = Primary redox qHTS assay for identification of artifact compounds. (AID 1845223);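 also: 0% = DMSO and 100% = reference compound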
How it was run: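 Redox-cycling detection via DTT (250 uM final) oxidation coupled to Amplex Red (25 uM)/HRP (250 mU/mL) in HBSS. 15 min preincubation plus 30 min after DTT, room temperature. Ex/Em 525/598 nm; 4-parameter Hill fit against DMSO and 10 uM DA3003.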

HaCat = experiment: Cytotoxic Profiling of Annotated Libraries Using Quantitative High-Throughput Screening (AID 1296008); conditions: Five cell lines viability, CellTiter-Glo ATP luminescence, 48-72 h; max response: hits give low values; also: nearly all actives have a fitted effect of over 60% in size; also: potency is read from the fitted curve at half-maximal effect; as to max response: % is scaled to controls: 0 for no effect and ±100 for the full control effect
How it was run: (§1)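 Compounds were pin-transferred onto cells and incubated 48 or 72 hr at 37 degree Celsius, 95% humidity. CellTiter-Glo was added, plates sat 10 min at room temperature, then ATP-coupled luminescence was imaged as the viability read-out.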

NIH3T3 = experiment: as above; conditions: Five cell lines viability, CellTiter-Glo ATP luminescence, 48-72 h; max response: hits give low values
How it was run: as §1

C33A = experiment: Primary qHTS to identify gynecologic anti-cancer compounds using libraries of approved drugs and bioactive compounds (AID 1345084); conditions: Gynecologic cancer cell panel viability, ATPlite luminescence, 48 h; series mostly up to 57.5 µM; also: nearly all actives have a fitted effect of over 55% in size; also: potency is read from the fitted curve at half-maximal effect
How it was run: (§2)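 In this quantitative HTS, cell killing is estimated from loss of ATP-dependent luciferase light. Cells see five compound concentrations over a 48 h exposure.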

CAOV3 = experiment: as above; conditions: Gynecologic cancer cell panel viability, ATPlite luminescence, 48 h; series mostly up to 57.5 µM
How it was run: as §2

CASKI = experiment: as above; conditions: Gynecologic cancer cell panel viability, ATPlite luminescence, 48 h; series mostly up to 57.5 µM
How it was run: as §2

Es-2 = experiment: as above; conditions: Gynecologic cancer cell panel viability, ATPlite luminescence, 48 h; series mostly up to 57.5 µM
How it was run: as §2

Hek293T = experiment: as above; conditions: Gynecologic cancer cell panel viability, ATPlite luminescence, 48 h, control line for the selectivity index; series mostly up to 57.5 µM
How it was run: as §2

JEG-3 = experiment: as above; conditions: Gynecologic cancer cell panel viability, ATPlite luminescence, 48 h; series mostly up to 57.5 µM
How it was run: as §2

OV90 = experiment: as above; conditions: Gynecologic cancer cell panel viability, ATPlite luminescence, 48 h; series mostly up to 57.5 µM
How it was run: as §2

PA-1 = experiment: as above; conditions: Gynecologic cancer cell panel viability, ATPlite luminescence, 48 h; series mostly up to 57.5 µM
How it was run: as §2

Tov-21-G = experiment: as above; conditions: Gynecologic cancer cell panel viability, ATPlite luminescence, 48 h; series mostly up to 57.5 µM
How it was run: as §2

Tov112D = experiment: as above; conditions: Gynecologic cancer cell panel viability, ATPlite luminescence, 48 h; series mostly up to 57.5 µM
How it was run: as §2

Chain of Glutathione peroxidase 1 (Homo sapiens) (P07203 whole entry, looked up): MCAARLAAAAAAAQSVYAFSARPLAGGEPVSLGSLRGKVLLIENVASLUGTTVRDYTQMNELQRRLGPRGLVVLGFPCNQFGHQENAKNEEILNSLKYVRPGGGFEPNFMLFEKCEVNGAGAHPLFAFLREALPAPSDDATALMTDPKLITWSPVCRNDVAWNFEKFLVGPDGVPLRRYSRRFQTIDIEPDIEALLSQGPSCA
Chain of Calcium and integrin-binding protein 1 (Homo sapiens) (Q99828 whole entry, looked up): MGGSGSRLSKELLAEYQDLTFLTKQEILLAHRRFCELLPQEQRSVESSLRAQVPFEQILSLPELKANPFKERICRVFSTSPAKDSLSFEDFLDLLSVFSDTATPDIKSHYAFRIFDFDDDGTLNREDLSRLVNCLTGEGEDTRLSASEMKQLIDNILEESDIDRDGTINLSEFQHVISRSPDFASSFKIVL
Chain of Phospholipid hydroperoxide glutathione peroxidase GPX4 (Homo sapiens) (P36969 whole entry, looked up): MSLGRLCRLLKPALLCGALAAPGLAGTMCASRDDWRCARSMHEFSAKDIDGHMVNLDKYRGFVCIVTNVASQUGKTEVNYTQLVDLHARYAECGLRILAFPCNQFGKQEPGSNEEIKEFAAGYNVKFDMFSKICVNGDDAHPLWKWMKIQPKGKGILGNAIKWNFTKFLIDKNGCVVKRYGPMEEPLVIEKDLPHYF

CCCN(CCC)[C@@H]1CCc2ccc3[nH]c(C#N)cc3c2C1
inactive: Potency [1] | Potency [2] | Potency [3] | Potency [4] | outcome [5] | Potency [6] | Potency [7] | Potency [8] | outcome (HaCat) | outcome (NIH3T3) | Potency (C33A) | Potency (CAOV3) | Potency (CASKI) | Potency (Es-2) | Potency (Hek293T) | Potency (JEG-3) | Potency (OV90) | Potency (PA-1) | Potency (Tov-21-G) | Potency (Tov112D)

COc1cc(C(=O)N2CC[C@@H](O)[C@@H](N)C2)cc2nc(-c3cc4ccccc4n3CC3CC3)n(C)c12
inactive: Potency [2] | Potency [4]

Cc1c(N[C@@H](c2nnc(-c3ccc(C#N)cc3)o2)[C@H](C)O)ccc(C#N)c1Cl
inactive: Potency [1] | Potency [2] | Potency [3] | Potency [4] | outcome [5] | Potency [6] | Potency [7] | Potency [8] | max response (HaCat) -11% | max response (NIH3T3) 4.88% | Potency (C33A) | Potency (CAOV3) | Potency (CASKI) | Potency (Es-2) | Potency (Hek293T) | Potency (JEG-3) | Potency (OV90) | Potency (PA-1) | Potency (Tov-21-G) | Potency (Tov112D)

CCN1C[C@]2(COC)CC[C@H](O)[C@@]34C5C[C@@H]6[C@@H](OC)C[C@@](OC(C)=O)(C5[C@@H]6OC(C)=O)[C@H]([C@H](OC)C23)[C@@H]14 (stereo not given in full)
inactive: Potency [1] | Potency [2] | Potency [3] | Potency [4] | outcome [5] | Potency [6] | Potency [7] | Potency [8] | max response (NIH3T3) 2.14% | Potency (C33A) | Potency (CAOV3) | Potency (CASKI) | Potency (Es-2) | Potency (Hek293T) | Potency (JEG-3) | Potency (OV90) | Potency (PA-1) | Potency (Tov-21-G) | Potency (Tov112D)

C=C(C)[C@@]12O[C@@H]1[C@@]1(C)C(=CC2=O)CC[C@@H](OC(C)=O)[C@@H]1C
inactive: Potency [2] | Potency [3] | Potency [4] | outcome [5] | Potency [7] | Potency [8] | Potency (CAOV3) | Potency (CASKI) | Potency (JEG-3)
active: Potency (NIH3T3) 3.66 µM | Potency (Tov-21-G) 10 µM

C#C[C@]1(O)CC[C@H]2[C@@H]3CC[C@H]4Cc5nc6nc7ccccc7n6cc5C[C@]4(C)[C@H]3CC[C@@]21C
inactive: Potency [2] | Potency [3] | Potency [4] | outcome [5] | Potency [6] | Potency [7] | Potency [8] | Potency (C33A) | Potency (CAOV3) | Potency (CASKI) | Potency (Es-2) | Potency (Hek293T) | Potency (JEG-3) | Potency (OV90) | Potency (PA-1) | Potency (Tov112D)

COC1(C[S@@](=O)c2ccccc2)CCN(CCc2c[nH]c3ccc(F)cc23)CC1
inactive: Potency [1] | Potency [2] | Potency [3] | Potency [4] | outcome [5] | Potency [6] | Potency [7] | Potency [8] | max response (HaCat) 3.53% | max response (NIH3T3) 1.71% | Potency (C33A) | Potency (CAOV3) | Potency (CASKI) | Potency (Es-2) | Potency (Hek293T) | Potency (JEG-3) | Potency (OV90) | Potency (PA-1) | Potency (Tov-21-G) | Potency (Tov112D)

COc1ccc2[nH]c(-c3ccccc3)c(CCN(C)C)c2c1
inactive: Potency [1] | Potency [2] | Potency [3] | outcome [5] | Potency [7] | Potency [8] | outcome (HaCat) | max response (NIH3T3) -23.1% | Potency (C33A) | Potency (CAOV3) | Potency (CASKI) | Potency (Es-2) | Potency (Hek293T) | Potency (JEG-3) | Potency (OV90) | Potency (PA-1) | Potency (Tov-21-G) | Potency (Tov112D)
active: Potency [4] 16.1 µM

CCOP(=O)(OCC)Oc1ccc2c(C)cc(=O)oc2c1
inactive: Potency [1] | Potency [2] | Potency [3] | outcome [5] | Potency [6] | Potency [7] | Potency [8] | max response (HaCat) -15.5% | max response (NIH3T3) -21.6% | Potency (C33A) | Potency (CAOV3) | Potency (CASKI) | Potency (Es-2) | Potency (OV90) | Potency (PA-1) | Potency (Tov-21-G) | Potency (Tov112D)

C/C=C1/CN2CC[C@]34C(=Nc5ccccc53)[C@@H]2C[C@@H]1[C@H]4C(=O)OC
inactive: Potency [1] | Potency [2] | Potency [3] | Potency [4] | outcome [5] | Potency [7] | Potency [8] | max response (HaCat) -0.364% | max response (NIH3T3) -14.3% | Potency (C33A) | Potency (CAOV3) | Potency (CASKI) | Potency (Es-2) | Potency (Hek293T) | Potency (JEG-3) | Potency (OV90) | Potency (PA-1) | Potency (Tov-21-G) | Potency (Tov112D)

CC12CCC3C(C1)c1c(cc(O)c(C(=O)c4ccccc4)c1OC3(C)C)O2 (stereo not given)
inactive: Potency [1] | Potency [4] | outcome [5] | Potency [6] | Potency [7] | max response (HaCat) -1.85% | max response (NIH3T3) 3.12% | Potency (C33A) | Potency (CAOV3) | Potency (CASKI) | Potency (Es-2) | Potency (Hek293T) | Potency (JEG-3) | Potency (OV90) | Potency (PA-1) | Potency (Tov-21-G) | Potency (Tov112D)

C=C(C)[C@@]12O[C@@H]1[C@@]1(C)C(=C[C@H]2O)CC[C@@H](O)[C@@H]1C
inactive: Potency [1] | Potency [2] | Potency [3] | Potency [4] | outcome [5] | Potency [6] | Potency [7] | Potency [8] | max response (HaCat) -1.07% | max response (NIH3T3) 2.77% | Potency (C33A) | Potency (CAOV3) | Potency (CASKI) | Potency (Es-2) | Potency (Hek293T) | Potency (JEG-3) | Potency (OV90) | Potency (PA-1) | Potency (Tov-21-G) | Potency (Tov112D)
